APP transl inh = APP translation inhibition | AID 1285 | inhibition, % at 2 µM | SH-SY5Y APP 5'UTR-luciferase reporter, luminescence | 0.82% of 190,000 active;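 active means inhibition above a set limit, derived from the sample mean plus 3 SD, cut at about 45% in these data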
Ba/F3 V617F tox = lowers viability of Ba/F3 cells expressing EpoR and JAK2V617F; AID 1446; inhibition, % at 5.6 µM; 1.1% of 220,000 active; ATP luminescence;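 active means inhibition above the campaign mean plus 3 SD over all tested compounds, cut at about 24% in these data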;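 further: cytokine-independent growth of Ba/F3 cells driven by EpoR plus mutant JAK2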
IEC-6 tox = IEC-6 cytotoxicity, counter-screen for KLF5 inhibitors. inhibition, % at 5 µM. 0.78% of 290,000 active. AID 1825. luminescence viability; in the data active means inhibition above about 22%
KLF5 inhibitor = inhibitors of KLF5 expression; DLD-1 KLF5 promoter-luciferase reporter, luminescence; inhibition, % at 5 µM; 0.23% of 290,000 active;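 active means inhibition above a per-plate limit of that plate's mean compound inhibition plus 3 SD, cut at about 60% in these data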;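 further: higher means less KLF5 promoter-driven luciferase light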
aSyn 5UTR inh = 5' untranslated region of α-synuclein, MLPCN primary screen; alpha-synuclein 5'UTR reporter, inhibitor activity; inhibition, % (tested at 7.5 µM); 0.82% of 300,000 active; AID 1813; in the data active means inhibition above about 60%;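 further: H4 neuroglioblastoma cells stably carrying SNCA 5'UTR luciferase fusion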
BaF3 tox = counter-screen for JAK2V617F inhibitors: parental Ba/F3 viability inhibitors. inhibition, % at 5.6 µM. 1.1% of 220,000 active. CellTiter-Glo ATP luminescence. AID 1486;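 active means inhibition above a per-campaign cutoff, the mean inhibition of all tested compounds plus 3 SD, cut at about 27% in these data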
Each line names hits and unclear results; the compound was inactive in the other large screens. This is a sample that favours compounds with a hit; in the whole collection about 2.2% have one here.

Cc1ccc(C(=O)Nc2ccc3c(c2)OCCO3)c(C)c1	KLF5 inhibitor 65, aSyn 5UTR inh 73 (no result: APP transl inh, Ba/F3 V617F tox, BaF3 tox)
CCCOc1ccc(C(=O)NNC(=S)NC(=O)CC)cc1	aSyn 5UTR inh 85.4
O=C1CC(c2cc(F)ccc2F)c2cc3c(cc2N1)CCC3 (configuration not stated)	APP transl inh 84
COC(=O)c1cccc(Cn2c(Cl)c(/C=N/Nc3ccccc3C)sc2=O)c1	APP transl inh 46
CCN(CC)c1ccc(N=Cc2c(C)[nH]c3ccccc23)cc1	aSyn 5UTR inh 63.4
CCCCNC(=O)C1CCC(CNc2nc(=S)[nH]c3ccccc23)CC1 (configuration not stated)	none
Cc1cc(N(C(=O)c2ccco2)C(C(=O)NC2CCCCC2)c2ccccc2)ccc1-n1cnnn1 (configuration not stated)	BaF3 tox 51
CC(C)C(NC(=O)Nc1ccccc1)C(=O)Nc1cccc(S(=O)(=O)N(C)C)c1 (configuration not stated)	none (no result: APP transl inh, Ba/F3 V617F tox, BaF3 tox)
CC1CCCCC1NC(=O)NC(=O)CCl (configuration not stated)	none
C/C(CC(=O)Nc1cc(C)ccn1)=N\NC(=O)c1ccc(C(C)(C)C)cc1	none (no result: APP transl inh, Ba/F3 V617F tox, BaF3 tox)
CCOc1ccc(OCc2cccc(C(=O)N3CCOCC3)c2)cc1	APP transl inh 47.8, aSyn 5UTR inh 102.2
Cc1cc(SCc2ccc(Br)cc2)nc(=O)[nH]1	none (no result: APP transl inh, Ba/F3 V617F tox, BaF3 tox)
CCOC(=O)c1cnc(-n2nc(C)cc2C)nc1NNc1cc(-c2ccccc2)nc(C)n1	APP transl inh 56, aSyn 5UTR inh 93
O=C(Nc1ccccc1Sc1ccccc1)C1CCCO1 (configuration not stated)	APP transl inh 48.7
CCC(Oc1ccccc1)C(=O)N(C)CC(=O)N(CC(C)C)c1c(N)n(CC(C)C)c(=O)[nH]c1=O (configuration not stated)	none (no result: APP transl inh, Ba/F3 V617F tox, IEC-6 tox, KLF5 inhibitor, BaF3 tox)
COc1ccccc1CN1CCC(n2nccc2NC(=O)CCOc2ccccc2)CC1	none (no result: APP transl inh, Ba/F3 V617F tox, BaF3 tox)
CCOc1ccc(N2C(N)=NC(N)=NC2(C)C)cc1	Ba/F3 V617F tox 94, aSyn 5UTR inh 66, BaF3 tox 98
CCCCCC[N+](C)(C)CCSSCC[N+](C)(C)CCCCCC	none (no result: APP transl inh)
Cc1ccc(C)c(NC(=S)NC(NC(=O)N(C)C)C(Cl)(Cl)Cl)c1 (configuration not stated)	none
Cc1sc2nc[nH]c(=O)c2c1-c1ccc(Cl)cc1	none (no result: APP transl inh, Ba/F3 V617F tox, BaF3 tox)
O=C(Nc1ccc2nc(-c3cccs3)[nH]c2c1)c1cccs1	none
O=C(Nc1nc2ccc(S(=O)(=O)N3CCCCC3)cc2s1)C1CCCO1 (configuration not stated)	none
CCCCCCCCCCCCCCCC[N+](C)(C)CC	aSyn 5UTR inh 100.9 (no result: APP transl inh, Ba/F3 V617F tox, IEC-6 tox, KLF5 inhibitor, BaF3 tox)
CCOc1ccc(C(=O)c2ccncc2)cc1	none
O=C(O)COc1ccc(/C=C/C(=O)c2ccc(C3CCCCC3)cc2)cc1	none (no result: APP transl inh, Ba/F3 V617F tox, BaF3 tox)
FC(F)(F)c1cc(Oc2ccc(Cl)cc2)nc(-c2ccccn2)n1	none
O=C(CN1C(=O)c2ccccc2S1(=O)=O)c1ccc(OC(F)F)cc1	aSyn 5UTR inh 86.4 (no result: APP transl inh, Ba/F3 V617F tox, BaF3 tox)
CC(C)(C)C(=O)/C(=C/c1ccncc1)n1cncn1	APP transl inh 58.2, Ba/F3 V617F tox 90.9, BaF3 tox 74.5
CCc1nc(Nc2ccncc2)c2oc3ccccc3c2n1	BaF3 tox 29.4
Cc1ccc(S(=O)(=O)NCCNC(=O)CN2CCOCC2)cc1	none (no result: APP transl inh, Ba/F3 V617F tox, BaF3 tox)
O=C(/C=C/c1ccc(F)cc1)NC(=S)NNC(=O)c1cnccn1	aSyn 5UTR inh 95.5 (no result: APP transl inh)
O=c1c2ccccc2nnn1Cc1ccccc1Cl	none
CCN1CCN(c2nc3c(C)cccn3c(=O)c2C=C(C#N)C#N)CC1	none (no result: APP transl inh, Ba/F3 V617F tox, BaF3 tox)
CCOCCOC(=O)c1[nH]c2c(c1C)C(=O)CC(c1cccs1)C2 (configuration not stated)	APP transl inh 93, Ba/F3 V617F tox 80, IEC-6 tox 87, KLF5 inhibitor 77, aSyn 5UTR inh 85, BaF3 tox 80
CCN(CC)CCn1cnc2c([nH]c3cccc(OC)c32)c1=O	BaF3 tox 69
O=C(Cn1ccc([N+](=O)[O-])n1)N1CCCCC1	BaF3 tox 42.6
CCOc1ccc(NC(=O)C2CCCN(S(C)(=O)=O)C2)cc1 (configuration not stated)	none (no result: APP transl inh, Ba/F3 V617F tox, BaF3 tox)
O=C(CSCc1ccccc1)NNc1c(F)c(F)cc(F)c1F	none (no result: APP transl inh, Ba/F3 V617F tox, BaF3 tox)
Cn1c(=O)c2c(=O)cc(NNC(=O)C(C)(C)C)[nH]c2n(C)c1=O	APP transl inh 45.7
COc1cc(NC(=O)Cn2ncc(Cl)c(Cl)c2=O)c(C)cc1[N+](=O)[O-]	APP transl inh 95.1, Ba/F3 V617F tox 74.3, aSyn 5UTR inh 121.4, BaF3 tox 73.0
CCCCCC(=O)N/N=C(\C)c1ccccn1	aSyn 5UTR inh 67
O=C1CS/C(=N\c2ccccn2)N1C1CCCCC1	BaF3 tox 96
CN(C)CCCN(Cc1cc2cc3c(cc2[nH]c1=O)OCO3)C(=S)Nc1cccc(Cl)c1	Ba/F3 V617F tox 36, BaF3 tox 46
O=C(NC1CCCCCC1)c1ccc(CS(=O)Cc2cccc(Cl)c2)o1 (configuration not stated)	none (no result: APP transl inh, Ba/F3 V617F tox, BaF3 tox)
CN(C)CCCN(Cc1cc2cc3c(cc2[nH]c1=O)OCO3)C(=S)Nc1ccccc1	none
CCn1cc(C(=O)NCc2ccco2)c(=O)c2cc(S(=O)(=O)N3CC(C)CC(C)C3)ccc21 (configuration not stated)	aSyn 5UTR inh 82
NCCOc1ccc(C23CC4CC(CC(C4)C2)C3)cc1	aSyn 5UTR inh 81.0
Cc1cc(NC(=O)CSc2nnc(C3CC3)n2N)c([N+](=O)[O-])cc1C	BaF3 tox 80.6
CN(C)c1ccc(NC2=C(Cl)C(=O)c3ccccc3C2=O)cc1	APP transl inh 93.9, IEC-6 tox 24.7
Cc1ccc(Cn2c(/C=C/c3ccco3)nc3ccccc32)cc1	none
O=C(C[N+]1(CC#Cc2ccccc2)CCCCC1)c1ccccc1	Ba/F3 V617F tox 25.0, BaF3 tox 34.0
COc1ccc(NC(=O)C(Cl)=C(Cl)Cl)cn1	none
Cc1ccc2cc(C#N)c(N3CCCN(C(=S)NCCCN(C)C)CC3)nc2c1	none (no result: APP transl inh, Ba/F3 V617F tox, BaF3 tox)
O=C(Cn1c(-c2ccccc2)c[n+]2ccsc12)c1ccc(Br)cc1	Ba/F3 V617F tox 27.2, BaF3 tox 40.5
Cc1cccc[n+]1CC(=O)/C=C1\N(C)c2ccccc2C1(C)C	Ba/F3 V617F tox 91, BaF3 tox 67
Cc1ccc(C(=O)NCC#N)cc1	none
CC(C)c1ccccc1NCC(=O)N1CCN(Cc2ccccc2)CC1	none (no result: APP transl inh, Ba/F3 V617F tox, BaF3 tox)
Cc1cc(F)c(F)c(C(=O)N2CCOCC2)c1Cl	none
CCCCOc1ccc(N2C(N)=NC(N)=NC23CCCCC3)cc1	none (no result: APP transl inh, Ba/F3 V617F tox, BaF3 tox)
COc1ccc(-c2cn3c(C)c(C(=O)Nc4cc(NC(C)=O)ccc4OC)sc3n2)cc1	Ba/F3 V617F tox 49, BaF3 tox 44
CCOC(=O)c1ccc(NC2c3ccccc3C(=O)N2c2cccnc2)cc1 (configuration not stated)	BaF3 tox 27
COc1ccnc(N=CNOCc2ccc(F)cc2Cl)c1C#N	APP transl inh 82.1
